In PubChem BioAssay (Tox21) one finds Potency and outcome data, which are given here for seven compounds.

Results filed as inconclusive are left out. The source made the active and inactive calls. Unless noted, calls come from the whole dose curve; as a rule, active = well fitted curve in the direction sought with a large enough effect in the repeat runs; inconclusive = weak or mixed curves; inactive = no such curve, though single readings can be large; an effect the other way counts as inactive or inconclusive.

Assay [1] in a line: qHTS assay to test for compound auto fluorescence at 535 nm (green) in HEK293 cells (AID 720680). For orientation: Quantitative high-throughput screening tests each substance at several concentrations.
Assay [2] can be described thus: qHTS assay to test for compound auto fluorescence at 460 nm (blue) in HEK293 cell free culture (AID 720681). In a few lines: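 Compounds were added to cell-free DMEM with 10% FBS and fluorescence read directly. The blue channel used 405 nm excitation and 460 nm emission, with triamterene as the reference fluorophore.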
A short description of assay [3]: qHTS assay to test for compound auto fluorescence at 535 nm (green) in HEK293 cell free culture (AID 720682). In a few lines: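 Each library compound, or DMSO control, is added by pintool to medium alone, comprising DMEM and 10% FBS. Emission at 535 nm following 485 nm excitation is quantified against fluorescein.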
Assay [4] is described as follows: qHTS assay to test for compound auto fluorescence at 590 nm (red) in HEK293 cell free culture (AID 720683). The method in brief:
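Cell-free wells of DMEM with 10% FBS received compound, and intrinsic fluorescence was read at excitation/emission 540/590 nm. Values expressed as equivalence to Rose Bengal sodium.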

The nature of assay [5]: qHTS assay to test for compound auto fluorescence at 590 nm (red) in HepG2 cell free culture (AID 720684). In a few lines: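 Compounds are added to culture medium (MEM, 10% FBS) lacking cells, then fluorescence is read at excitation 540 nm, emission 590 nm, with Rose Bengal sodium as the equivalency standard.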
Assay [6] in a line: qHTS assay to test for compound auto fluorescence at 460 nm (blue) in HepG2 cell free culture (AID 720685). The method in brief:
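Compound (23 nL) or DMSO pinned into cell-free MEM with 10% FBS; blue fluorescence read at 405/460 nm excitation/emission, expressed as auto-fluorescence equivalency to triamterene.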

The nature of assay [7]: qHTS assay to test for compound auto fluorescence at 535 nm (green) in HepG2 cell free culture (AID 720686).
Assay [8] can be described thus: qHTS assay to test for compound auto fluorescence at 460 nm (blue) in HepG2 cells (AID 720687). The method in brief:
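HepG2 cells in MEM with 10% FBS, attached overnight at 37 C, were exposed to compound or DMSO for 1 hr at 37 C, 5% CO2. Blue fluorescence was read at 405/460 nm, with triamterene as reference fluorophore.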

The nature of assay [9]: qHTS assay to identify small molecule antagonists of the glucocorticoid receptor (GR) signaling pathway - cell viability counter screen (AID 720693). Note: nearly all actives have a fitted effect of over 55% in size. Note: potency is the fitted concentration of half-maximal effect.
Assay [10] is described as follows: qHTS assay for identifying genotoxic compounds that show differential cytotoxicity against isogenic chicken DT40 cell lines with known DNA damage response pathways - wild type cell line (AID 743012). Note: nearly all actives have a fitted effect of over 60% in size. Note: potency is the fitted concentration of half-maximal effect. In a few lines:
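Wild-type DT40 cells (300/well) exposed to compounds for 40 hours at 37 C/5% CO2. Viability read by CellTiter-Glo luminescence after 30 min at room temperature.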

Assay [11] is described as follows: qHTS assay for identifying genotoxic compounds that show differential cytotoxicity against isogenic chicken DT40 cell lines with known DNA damage response pathways - Rad54/Ku70 mutant cell line (AID 743015). Note: nearly all actives have a fitted effect of over 60% in size. Note: potency is the fitted concentration of half-maximal effect.
Assay [12] in a line: qHTS assay to identify small molecule antagonists of the androgen receptor (AR) signaling pathway - cell viability counter screen (AID 743033; note: nearly all actives have a fitted effect of over 45% in size).
The target of assay [13] is Androgen receptor (Homo sapiens) (UniProt P10275). Nature of the assay: qHTS assay to identify small molecule antagonists of the androgen receptor (AR) signaling pathway (AID 743035; active = well fitted inhibition curve with a large enough effect in the signal ratio in the repeat runs, not every such curve was filed as active; the % refers to the signal ratio; note: potency is the fitted concentration of half-maximal effect). In a few lines: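 HEK293 cells stably carrying UAS-beta-lactamase reporter, 2,000/well, given compounds plus R1881 agonist and incubated 16 h at 37C. LiveBLAzer B/G FRET substrate then added for 2 h at room temperature before fluorescence reading.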
Chain of Androgen receptor (Homo sapiens) (P10275 whole entry, looked up): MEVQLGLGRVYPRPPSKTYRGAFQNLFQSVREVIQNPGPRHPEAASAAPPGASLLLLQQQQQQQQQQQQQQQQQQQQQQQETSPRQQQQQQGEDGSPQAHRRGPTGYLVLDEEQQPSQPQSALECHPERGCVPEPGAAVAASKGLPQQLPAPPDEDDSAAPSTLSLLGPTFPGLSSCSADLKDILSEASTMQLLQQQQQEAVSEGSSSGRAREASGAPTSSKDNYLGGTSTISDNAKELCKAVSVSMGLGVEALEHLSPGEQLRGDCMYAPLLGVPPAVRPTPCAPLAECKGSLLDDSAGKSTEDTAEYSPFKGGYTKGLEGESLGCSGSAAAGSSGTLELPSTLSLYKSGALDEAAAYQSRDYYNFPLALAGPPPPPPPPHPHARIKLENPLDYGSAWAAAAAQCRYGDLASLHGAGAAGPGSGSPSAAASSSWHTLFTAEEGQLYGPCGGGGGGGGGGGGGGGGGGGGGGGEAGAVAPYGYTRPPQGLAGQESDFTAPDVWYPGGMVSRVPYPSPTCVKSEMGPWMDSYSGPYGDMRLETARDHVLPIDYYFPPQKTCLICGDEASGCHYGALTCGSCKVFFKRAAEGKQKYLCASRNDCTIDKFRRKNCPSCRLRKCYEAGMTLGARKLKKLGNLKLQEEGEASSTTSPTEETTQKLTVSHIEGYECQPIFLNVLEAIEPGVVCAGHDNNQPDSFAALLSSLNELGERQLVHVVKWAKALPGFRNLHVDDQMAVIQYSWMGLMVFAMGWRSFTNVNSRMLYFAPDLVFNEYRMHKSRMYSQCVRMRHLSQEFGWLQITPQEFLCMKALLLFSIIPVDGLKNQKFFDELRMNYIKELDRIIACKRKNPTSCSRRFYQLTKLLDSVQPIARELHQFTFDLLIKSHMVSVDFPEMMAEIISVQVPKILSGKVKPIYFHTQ

Assay [14] has the same target. Description: qHTS assay to identify small molecule agonists of the androgen receptor (AR) signaling pathway using the MDA cell line (AID 743040; note: nearly all actives have a fitted effect of over 20% in size; note: potency is the fitted concentration of half-maximal effect). In a few lines:
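Human breast carcinoma MDA-kb2 reporter cells (MMTV-luc, AR/GR elements) were treated for 16 h at 37C in 0% CO2 following a 5 h settling period. Signal was quantified by ONE-Glo luminescence.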

Assay [15] in a line: qHTS assay to identify small molecule antagonists of the androgen receptor (AR) signaling pathway using the MDA cell line - cell viability counter screen (AID 743041; note: nearly all actives have a fitted effect of over 45% in size). The method in brief:
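Same-well cytotoxicity was assessed by CellTiter-Fluor in MDA-kb2 AR-luc cells after 16 h of compound treatment under R1881 agonism.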

The target in assay [16] is Androgen receptor (Homo sapiens) (UniProt P10275). Description: qHTS assay to identify small molecule antagonists of the androgen receptor (AR) signaling pathway using the MDA cell line (AID 743042; note: nearly all actives have a fitted effect of over 55% in size). In a few lines:
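MDA-kb2 breast carcinoma cells carrying MMTV-luciferase (AR/GR responsive) were co-treated with compounds and the agonist R1881 for 16 h at 37C. Inhibition read as ONE-Glo luminescence; CellTiter-Fluor fluorescence measured in parallel for cytotoxicity.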

Assay [17] has the same target. Nature of the assay: qHTS assay to identify small molecule agonists of the androgen receptor (AR) signaling pathway (AID 743036; active = well fitted activation curve with a large enough effect in the signal ratio in the repeat runs, with a control signal flat, not every such curve was filed as active; the % refers to the signal ratio). The method in brief:
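Following a 4 h settling period, AR-UAS-bla HEK293 cells were dosed with compounds for 16 h at 37C. A 2 h room-temperature incubation with LiveBLAzer B/G FRET substrate preceded the fluorescence measurement.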

A short description of assay [18]: qHTS assay for identifying genotoxic compounds that show differential cytotoxicity against isogenic chicken DT40 cell lines with known DNA damage response pathways - Rev3 mutant cell line (AID 743014). Note: nearly all actives have a fitted effect of over 55% in size. Note: potency is the fitted concentration of half-maximal effect.

Turning to `CC(=O)[C@@]1(O)CC[C@H]2[C@@H]3C=C(Cl)C4=CC(=O)CC[C@]4(C)[C@H]3CC[C@@]21C`, the Potency result in assay [1], in assay [2], in [3], in assay [4], in assay [5] and in assay [7] was “inactive” in each case. Moreover, the Potency result in assay [9], in assay [12], in [15] and in [16] was “inactive” throughout. Besides, the call in assay [6] and in assay [8] was inactive. For the same compound, the Potency was 11.9 µM (active) in assay [10], 23.7 µM (active) in [11], 0.674 µM (active) in assay [13] and 0.596 µM (active) in [14].
Take `CC(C)[C@@H]1CC[C@@H](C)C[C@H]1OC(=O)c1ccccc1O`: the Potency result in [1], in [2], in assay [3], in [4], in assay [5] and in [7] was “inactive” in each case. Further, the Potency result in [9], in assay [10], in [11], in assay [12], in assay [17] and in assay [14] was “inactive” each time. Also, the Potency entry in assay [16] was “inactive”. Moreover, the compound was classed as inactive in assay [6] and in assay [8].
In the case of `O=C(O)c1ccc(NC(=O)[C@H](Cc2ccc(O)cc2)NC(=O)c2ccccc2)cc1`, the Potency entry in assay [1], in assay [2], in assay [3], in [4], in assay [5] and in assay [7] was “inactive” throughout. Further, the Potency result in assay [9], in assay [10], in [18], in [12], in [13] and in [17] was “inactive” each time. Also, the Potency entry in assay [14] and in assay [16] was “inactive” in each case. Also, the compound was called inactive in [6] and in [8].
For `CO[C@H]1C[C@H](O[C@H]2[C@H](C)O[C@@H](O[C@@H]3/C(C)=C/C[C@@H]4C[C@@H](C[C@]5(C=C[C@H](C)[C@@H](C6CCCCC6)O5)O4)OC(=O)[C@@H]4C=C(C)[C@@H](O)[C@H]5OC/C(=C\C=C\[C@@H]3C)[C@]54O)C[C@@H]2OC)O[C@@H](C)[C@@H]1O`, the Potency result in assay [1], in [2], in assay [3], in assay [4], in [5] and in [7] was “inactive” each time. Moreover, the Potency result in assay [12] and in [15] was “inactive” each time. Moreover, the call in assay [6] and in assay [8] was inactive. Moreover, the Potency is 7.56 µM (active) in assay [9], 5.31 µM (active) in assay [10], 6.68 µM (active) in assay [18] and 5.96 µM (active) in [11].
In the case of `CN(C)C=Nc1c(I)cc(I)c(CCC(=O)O)c1I`, the Potency result in assay [1], in assay [2], in assay [3], in [4], in assay [5] and in [7] was “inactive” throughout. The Potency result in assay [9], in assay [10], in [11] and in assay [12] was “inactive” in each case. The call in [6] and in [8] was inactive.
As for `CC(O)[C@@H]1NC(=O)[C@H](Cc2ccccc2)NC(=O)[C@H](C(C)O)NC(=O)[C@H](CCCCN)NC(=O)[C@H](Cc2c[nH]c3ccccc23)NC(=O)[C@H](Cc2ccccc2)NC(=O)[C@H](Cc2ccccc2)NC(=O)[C@H](CC(N)=O)NC(=O)[C@H](CCCCN)NC(=O)[C@@H](NC(=O)CNC(=O)[C@H](C)N)CSSC[C@@H](C(=O)O)NC(=O)[C@H](CO)NC1=O` (stereo partly specified), the Potency entry in [1], in assay [2], in assay [3], in assay [4], in [5] and in [7] was “inactive” throughout. Also, the Potency entry in [9], in [10], in assay [18], in [11], in [12] and in assay [15] was “inactive” throughout. The result in assay [6] and in assay [8] was inactive.
Regarding `COc1c(O[C@@H]2O[C@H](CO)[C@@H](O)[C@H](O)[C@H]2O)cc2c(c1OC)-c1ccc(SC)c(=O)cc1[C@@H](NC(C)=O)CC2`, the Potency result in assay [1], in [2], in assay [3], in assay [4], in assay [5] and in [7] was “inactive” each time. The Potency entry in assay [9], in [10], in [18], in assay [11], in assay [12] and in assay [15] was “inactive” each time. The outcome in assay [6] and in assay [8] was inactive.
